{"source": "PubChem BioAssay AID1445", "about": "(SRMLSC, 2008)", "note": "Out of some 220,000 compounds screened, about 910 (0.41%) were called active. This is one part of a sample in which actives are shown more often than they occur. Entries with a potency or affinity are not part of this list. A number with no mark means an inactive call.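 The calls were made as follows: active = primary inhibition above the hit cutoff, then over 50% inhibition at one or more dose response concentrations (cut at about 23% in these data, passing the limit was not always enough); inconclusive = conflicting primary data, or primary hits not chosen for dose response; inactive = low primary inhibition, or under 50% at every dose.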", "data": [{"target": "Aminopeptidase N (Plasmodium falciparum (isolate 3D7)) (UniProt O96935)", "sequence (O96935 whole entry, looked up)": "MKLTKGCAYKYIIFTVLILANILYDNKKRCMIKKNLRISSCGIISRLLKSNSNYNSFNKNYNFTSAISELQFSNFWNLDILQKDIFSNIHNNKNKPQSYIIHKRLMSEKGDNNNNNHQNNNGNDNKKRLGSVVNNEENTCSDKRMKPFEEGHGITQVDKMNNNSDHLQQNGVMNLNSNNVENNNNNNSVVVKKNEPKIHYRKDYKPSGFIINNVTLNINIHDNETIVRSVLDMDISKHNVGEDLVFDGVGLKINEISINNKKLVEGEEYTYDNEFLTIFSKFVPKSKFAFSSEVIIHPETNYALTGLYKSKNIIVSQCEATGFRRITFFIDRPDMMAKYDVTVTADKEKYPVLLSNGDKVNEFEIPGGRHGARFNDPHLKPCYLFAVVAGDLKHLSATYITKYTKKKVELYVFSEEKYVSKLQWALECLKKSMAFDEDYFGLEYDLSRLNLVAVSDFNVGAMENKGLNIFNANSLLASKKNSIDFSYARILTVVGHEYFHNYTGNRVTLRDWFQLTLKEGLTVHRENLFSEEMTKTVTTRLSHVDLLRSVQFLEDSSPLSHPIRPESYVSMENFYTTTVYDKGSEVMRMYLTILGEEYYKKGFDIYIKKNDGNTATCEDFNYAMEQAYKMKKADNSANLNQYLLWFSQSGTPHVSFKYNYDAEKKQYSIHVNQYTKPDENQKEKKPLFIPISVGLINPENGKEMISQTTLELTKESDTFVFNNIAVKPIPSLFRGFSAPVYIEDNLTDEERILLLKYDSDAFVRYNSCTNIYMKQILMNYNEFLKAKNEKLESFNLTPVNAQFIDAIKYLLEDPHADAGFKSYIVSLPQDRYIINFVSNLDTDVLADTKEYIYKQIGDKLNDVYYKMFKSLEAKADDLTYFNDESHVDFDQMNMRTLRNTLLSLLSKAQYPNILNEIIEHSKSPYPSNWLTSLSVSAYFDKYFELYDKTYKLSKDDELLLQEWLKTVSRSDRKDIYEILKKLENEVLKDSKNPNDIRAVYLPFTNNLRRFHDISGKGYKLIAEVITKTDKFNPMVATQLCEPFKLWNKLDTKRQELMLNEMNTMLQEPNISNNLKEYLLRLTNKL", "test": "P. falciparum M1AAP inhibitors, biochemical, fluorogenic H-Leu-NHMec substrate, 1536-well (AID 1445);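 also: plate controls were DMSO full reaction for no effect and no enzyme background for full effect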", "details": "recombinant M1AAP, H-Leu-NHMec fluorogenic kinetic assay; at 30 µM, stronger effect = higher value unless noted", "units": {"inhibition": "%"}, "values": [{"smiles": "Cc1oc(C(=O)O)cc1COc1ccc2c3c(c(=O)oc2c1C)CCC3", "inhibition": 7.51}, {"smiles": "OC(c1cccs1)c1nccc2ccccc12", "note": "(stereo unspecified)", "inhibition": -3.89}, {"smiles": "Cc1nn2c(N3CCCC3)c3c(nc2c1-c1ccccc1)CCC3", "inhibition": 7}, {"smiles": "COCC(=O)NC1CCCCCC1", "inhibition": 2.18}, {"smiles": "O=c1c2ccccc2nc(-c2ccc(Cl)c(Cl)c2)n1O", "inhibition": 0.17}, {"smiles": "CC(NC(=S)Nc1ccc(F)cc1)C(c1cccs1)N1CCOCC1", "note": "(stereo unspecified)", "inhibition": 1.91}, {"smiles": "CCOC(=O)CNNC(=O)Nc1ccc(Cl)c(Cl)c1", "inhibition": -5.41}, {"smiles": "Cc1cccc(NC(=O)c2ccccc2OCC(=O)c2ccc(F)cc2)c1", "inhibition": 3.15}, {"smiles": "CCOC(=O)c1cc(C)[nH]c(=S)c1C#N", "inhibition": 5.55}, {"smiles": "Cc1cc2cc(CCNC(=O)c3ccc(S(=O)(=O)N4CCOCC4)cc3)c(=O)[nH]c2cc1C", "inhibition": 0.05}, {"smiles": "Cc1cccn2c(=O)c3cc(C(=O)NCC4CCCO4)c(=N)n(CCN4CCOCC4)c3nc12", "note": "(stereo unspecified)", "inhibition": 8.4}, {"smiles": "O=C(Nc1ccc(Br)cc1)c1cccn1-c1ncc(C(F)(F)F)cc1Cl", "inhibition": -0.41}, {"smiles": "CCOC(=O)c1cc2c(=O)[nH]ccc2nc1C(F)(F)F", "inhibition": 5.5}, {"smiles": "O=C(CSc1nnc(Cc2cc(=O)[nH]c(=O)[nH]2)n1-c1ccc(Cl)cc1)NCC1CCCO1", "note": "(stereo unspecified)", "inhibition": 0.41}, {"smiles": "COC(=O)c1ccc(COc2ccccc2/C=N/NS(=O)(=O)c2ccccc2)cc1", "inhibition": 3.52}, {"smiles": "Cc1nc2ccccc2c2oc(C(=O)N3CCN(C4CCCCC4)CC3)cc12", "inhibition": 0.64}, {"smiles": "O=C(O)c1cccc(N2C(=O)c3ccc4c5c(ccc(c35)C2=O)C(=O)N(c2cccc(C(=O)O)c2)C4=O)c1", "inhibition": 11.6}, {"smiles": "Cc1ccc(N(CC(=O)NC(C)(C)C)C(=O)CS(=O)CC(=O)Nc2ccc3c(c2)OCO3)cc1", "note": "(stereo unspecified)", "inhibition": 8.92}, {"smiles": "CCC(=O)Oc1ccc2c(C)cc(=O)oc2c1C(=O)CC", "inhibition": 1.59}, {"smiles": "COc1ccc(N(CC(=O)Nc2ccccc2C(=O)NCc2ccco2)S(C)(=O)=O)cc1", "inhibition": 3.79}, {"smiles": "CCOc1cc(/C=C2\\SC(=Nc3ccc(F)cc3)N(c3ccc(F)cc3)C2=O)ccc1OCC(=O)O", "inhibition": 16.8}, {"smiles": "Cn1c(=O)n(C)c2cc(NS(=O)(=O)c3cccs3)ccc21", "inhibition": 5.68}, {"smiles": "Cc1ccc(C(=O)Nc2nc(=O)n(C(=O)C3CC3)s2)cc1", "inhibition": 4.6}, {"smiles": "NS(=O)(=O)c1ccc(NC(=S)NC(=O)/C=C/c2ccco2)cc1", "inhibition": 22.5}, {"smiles": "Cc1nc2cc(F)ccc2n1C1CCN(C(=O)c2c(F)cccc2F)CC1", "inhibition": 5.28}, {"smiles": "COc1ccccc1NS(=O)(=O)c1ccc(Cl)c(NC(=S)NC(=O)C2CCCC2)c1", "inhibition": 6.44}, {"smiles": "COCc1cc(C)n(CC(=O)OC)c(=O)c1C#N", "inhibition": 6.13}, {"smiles": "O=C(CSc1nc2ccccc2c(=O)n1-c1ccccc1)c1c[nH]c2ccccc12", "inhibition": 1.41}, {"smiles": "Cc1[nH][nH]c(=O)c1C(c1ccc([N+](=O)[O-])cc1)c1c(C)[nH][nH]c1=O", "inhibition": -16.2}, {"smiles": "CCc1cc2c(=O)c(-c3nc4ccccc4n3C)c(C)oc2c(CN(CC)CC)c1O", "inhibition": 6.03}, {"smiles": "CC(C)COc1ccc(/C=C2/Sc3ccccc3C2=O)cc1", "inhibition": -0.23}, {"smiles": "O=C(NCCc1nc2ccccc2[nH]1)/C(=C/c1ccc2c(c1)OCO2)NC(=O)c1ccccc1Cl", "inhibition": 4.92}, {"smiles": "O=C(NNS(=O)(=O)c1ccccc1F)c1sccc1-n1cccc1", "inhibition": 1.58}, {"smiles": "N#CCCN(CCC#N)C(=O)c1ccc(Cl)cc1", "inhibition": 0.66}, {"smiles": "COc1ccc(C(=O)NC2CCN(C(=S)NCc3ccco3)CC2)cc1", "inhibition": 4.73}, {"smiles": "CCOC(=O)CSc1nc(C)c2cccc(C)c2n1", "inhibition": 0.76}, {"smiles": "CCN1C(=O)/C(=C2\\SC(=S)N(CC3CCCO3)C2=O)c2ccccc21", "note": "(stereo unspecified)", "inhibition": 2.68}, {"smiles": "N=c1c(C(=O)NC2CCCC2)cc2c(=O)n3ccccc3nc2n1CCN1CCOCC1", "inhibition": 12.5}, {"smiles": "CC(Sc1ccc(Cl)cc1)C(=O)Nc1ccccc1C(=O)N1CCOCC1", "note": "(stereo unspecified)", "inhibition": -3.03}, {"smiles": "Cc1sc2ncnc(SCC(=O)N3CCC(c4noc5ccc(F)cc45)CC3)c2c1C", "inhibition": 1.38}, {"smiles": "Cc1ccc(C(=O)Nc2nc(=O)n(C(=O)c3ccccc3C)s2)cc1", "inhibition": 4.83}, {"smiles": "CC(CN1CCCC1)C(=O)NN", "note": "(stereo unspecified)", "inhibition": -2.99}, {"smiles": "C/C=C/c1ccc(OCCCCOc2ccc(OC)cc2)c(OC)c1", "inhibition": -1.18}, {"smiles": "CC(C)C(=O)Nc1cccc(-c2nc3ccccc3o2)c1", "inhibition": 1.29}, {"smiles": "Cc1cccc(OCC(=O)Nc2cc(S(=O)(=O)N3CCCCC3)ccc2N2CCN(C)CC2)c1", "inhibition": 5.64}, {"smiles": "Cc1ccc2nc(-c3ccc(NC(=O)CSCC(=O)O)cc3)sc2c1", "inhibition": 7.29}, {"smiles": "CC(/C=C1\\SC(=S)N(NC(=O)c2ccc(C)cc2)C1=O)=C\\c1ccccc1", "inhibition": 5.4}, {"smiles": "CC(=O)Nc1ccc(NC(=O)Cn2nc([N+](=O)[O-])c(Br)c2C)cc1", "inhibition": -1.26}, {"smiles": "CC1CCCCN1C(=O)c1cc2nc(-c3ccccc3)cc(-c3ccccc3)n2n1", "note": "(stereo unspecified)", "inhibition": 2.04}, {"smiles": "CCOC(=O)C(NC(=O)CC)(Nc1ccccc1OC)C(F)(F)F", "note": "(stereo unspecified)", "inhibition": -0.34}, {"smiles": "CCn1c(O)c(N=NC(=O)C(O)c2ccccc2)c2ccccc21", "note": "(stereo unspecified)", "inhibition": 5.57}, {"smiles": "Cc1cccc2cc(C(c3nnnn3CC3CCCO3)N3CCc4ccccc4C3)c(=O)[nH]c12", "note": "(stereo unspecified)", "inhibition": 12.2}, {"smiles": "Cc1cc2ccccc2nc1SCC(=O)N1CCCC1", "inhibition": 11.8}, {"smiles": "O=C(Nc1ccc(-n2nncc2-c2ccco2)cc1)c1cccc(F)c1", "inhibition": 1.93}, {"smiles": "CCOc1ccc(S(=O)(=O)N(CC(=O)N/N=C/c2ccc(-c3ccc([N+](=O)[O-])cc3)o2)c2ccccc2)cc1", "inhibition": 15.9}, {"smiles": "CCOC(=O)Cc1cc(=O)n2[nH]c(C(C)(C)C)cc2n1", "inhibition": 4.13}, {"smiles": "Cc1cccc(S(=O)(=O)c2c(N)n(Cc3ccco3)c3nc4ccccc4nc23)c1", "inhibition": 20.6}, {"smiles": "O=C(N/N=C/c1ccco1)c1cccc(N2CCCC2=O)c1", "inhibition": 2.43}, {"smiles": "CC1=C(C(=O)Nc2ccccn2)C(c2ccc(N(C)C)cc2)n2ncnc2N1", "note": "(stereo unspecified)", "inhibition": -4.41}, {"smiles": "COc1cc(/C=N/NC(=O)c2cccnc2)ccc1OCC(=O)Nc1c(C)cc(C)cc1C", "inhibition": 5.36}, {"smiles": "COc1ccc(NC(=O)CSc2nnc(-c3ccccc3C)n2N)cc1", "inhibition": 3.11}, {"smiles": "CCSc1nnc2c(n1)OC1(CCCC1)Nc1ccccc1-2", "inhibition": 12.5}, {"smiles": "COc1cc(OC)c(-c2c3cc(O)c(=O)cc-3oc3cc(O)c(O)cc23)cc1OC", "inhibition": 22.9}, {"smiles": "O=C(Cc1ccc(-c2ccccc2)cc1)NCc1ccccc1", "inhibition": -0.4}, {"smiles": "O=C(c1ccco1)N1CCN(C(c2ccccc2Cl)c2nnnn2Cc2ccco2)CC1", "note": "(stereo unspecified)", "inhibition": 2.33}, {"smiles": "Cn1nc(C(=O)Nc2sc3c(c2C#N)CCCC3)ccc1=O", "inhibition": 4.41}, {"smiles": "COC(=O)c1sccc1NC(=O)CSCCc1ccccn1", "inhibition": 4.36}, {"smiles": "O=C(N/N=C/c1ccccc1Cl)c1[nH]c2ccc(Br)cc2c1-c1ccccc1", "inhibition": -5.79}, {"smiles": "O=C(O)c1cccc(S(=O)(=O)Nc2ccc3oc(=O)sc3c2)c1", "inhibition": 89.5}, {"smiles": "CC(C)C(=O)NC(=S)Nc1ccc(S(=O)(=O)Nc2nccs2)cc1", "inhibition": 2.01}, {"smiles": "COc1ccc(/C=N/NC(=O)c2[nH]c3ccc(Br)cc3c2-c2ccccc2)cc1", "inhibition": 2.81}, {"smiles": "Cc1cc(NC(=O)CSc2nc(C(C)C)nc3c2c(=O)n(C)c(=O)n3C)no1", "inhibition": 5.47}, {"smiles": "O=C(N/N=C\\c1ccc(-c2ccccc2[N+](=O)[O-])o1)C1COc2ccccc2O1", "note": "(stereo unspecified)", "inhibition": 5.3}, {"smiles": "COc1ccc(N2CCN(c3ccc(N4C(=O)CC(C)C4=O)cc3[N+](=O)[O-])CC2)cc1", "note": "(stereo unspecified)", "inhibition": -8.33}, {"smiles": "CCNC(=S)N1CCC(NC(=O)c2ccco2)CC1", "inhibition": -4.14}, {"smiles": "COc1ccc(-c2[nH]ncc2/C=C(/C#N)C(=O)NC2CCCCC2)cc1", "inhibition": 7.83}, {"smiles": "Cc1ccc(OCc2nc(-c3ccccn3)n[nH]2)cc1", "inhibition": -24.5}, {"smiles": "COc1cc(Cl)c(C)cc1NC(=O)c1ccc2c(SCC(=O)O)c3c(nc2c1)CCCC3", "inhibition": 39.2}, {"smiles": "COc1cc(/C=C/C(=O)O)ccc1OCc1cnc(Cl)s1", "inhibition": 0.41}, {"smiles": "CC(=O)Cc1nsc(NC(=O)c2ccc(Br)o2)n1", "inhibition": 0.84}, {"smiles": "CCc1ccc(C(=O)CN2C(=O)NC(C)(CCc3ccccc3)C2=O)cc1", "note": "(stereo unspecified)", "inhibition": 0.01}, {"smiles": "CC(=O)Nc1ccc(-c2nnc(SCC(=O)Nc3ccc4c(c3)oc3ccccc34)n2C)cc1", "inhibition": 8.23}, {"smiles": "CCOC(=O)C(NC(=O)c1ccccc1Cl)(Nc1ccc(C)c(C)c1)C(F)(F)F", "note": "(stereo unspecified)", "inhibition": 3.71}, {"smiles": "COc1cc(/C=C2\\SC(=S)N(N(C)c3ccccc3)C2=O)ccc1O", "inhibition": 3.49}, {"smiles": "CCOC(=O)C1(CCOc2ccccc2)CCN(Cc2cccc3nonc23)CC1", "inhibition": 11.9}, {"smiles": "CC(=O)c1ccccc1OC(=O)c1c(F)cccc1F", "inhibition": 3.59}, {"smiles": "COc1cc(/C=C(\\C#N)c2nc3ccccc3[nH]2)cc(OC)c1O", "inhibition": 20.3}, {"smiles": "COc1cc(/C=C/C(=O)OCC(=O)NCc2cccs2)ccc1OC(F)F", "inhibition": 4.72}, {"smiles": "CCC(c1nnnn1Cc1ccco1)N(Cc1cc2cc(OC)ccc2[nH]c1=O)C1CCCCC1", "note": "(stereo unspecified)", "inhibition": 14.1}, {"smiles": "Cn1cnnc1Sc1ccc(C(=O)OCC(=O)Nc2cc(Cl)cc(Cl)c2)cc1[N+](=O)[O-]", "inhibition": 3.75}, {"smiles": "Cc1cccc(C)c1OCC(=O)NCc1nnc(SCC(=O)NC2CCCCC2)n1C", "inhibition": 3.03}, {"smiles": "O=c1c(Cc2ccc(Cl)cc2)c(O)ccn1Cc1ccccc1", "inhibition": 1.46}, {"smiles": "O=C(Nn1c(Cc2ccccc2)nc2ccccc2c1=O)c1c(O)c2cccc3c2n(c1=O)CCC3", "inhibition": -0.5}, {"smiles": "Cn1c(SCc2nc(-c3ccccc3)no2)nnc1-c1cccs1", "inhibition": -3.32}, {"smiles": "O=C(CSc1ncn[nH]1)Nc1ccccc1-c1ccccc1", "inhibition": -4.4}, {"smiles": "N#Cc1c(NC(=O)Cn2c(=O)oc3ccccc32)oc(-c2ccccc2)c1-c1ccccc1", "inhibition": 4.71}]}]}
